Source: PubChem BioAssay AID1159580 (chemical genetic matrix, 2015)
Several values for one entry are separate records, joined by “and”; a condition that tells them apart may be missing. Identical values can stand only once. The campaign covered roughly 5,500 compounds. About 2,000 (36%) were called active. Roughly 18% stayed inconclusive and do not appear here. Rule as the data show it: active = normalized growth mostly below about 0.91 (no sharp cut-off); inconclusive = no clear call, values can overlap the other calls; inactive = mostly above about 0.92. The list shows a part of the results.

Experiment: chemical genetic growth profiling, strain panel (AID 1159580);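 also: tested at 20 µM; growth read once vehicle control cultures reached saturation at 30 °C; 1 = growth at the plate median or of vehicle wells; lower values mean less growth of the strain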
Conditions: S. cerevisiae deletion strains, growth OD

Measured: normalized growth

O=C(/C=C/c1ccc(O)cc1)c1ccc(O)cc1O
inactive: locus YAL013W, strain DEP1, stronger effect = lower value 0.996 and 0.982 | locus YAL021C, strain ccr4, stronger effect = lower value 0.981 | locus YAL026C, strain drs2, stronger effect = lower value 1.02 | locus YAL030W, strain snc1, stronger effect = lower value 1.01 | locus YAL040C, strain CLN3, stronger effect = lower value 0.986 | locus YBL061C, strain skt5, stronger effect = lower value 1 | locus YBR009C, strain hhf1, stronger effect = lower value 0.999 | locus YBR021W, strain FUR4, stronger effect = lower value 1.04 | locus YBR023C, strain chs3, stronger effect = lower value 0.997 | locus YBR171W, strain sec66, stronger effect = lower value 1.01 | locus YBR229C, strain ROT2, stronger effect = lower value 0.987 | locus YBR231C, strain swc5, stronger effect = lower value 0.979 | locus YBR279W, strain paf1, stronger effect = lower value 0.99 | locus YCL011C, strain gbp2, stronger effect = lower value 0.995 | locus YCL016C, strain dcc1, stronger effect = lower value 0.991 | locus YCL029C, strain bik1, stronger effect = lower value 0.945 | locus YCL061C, strain MRC1 (second series), stronger effect = lower value 1.01 | locus YCL069W, strain vba3, stronger effect = lower value 1.01 | locus YCR088W, strain abp1, stronger effect = lower value 1.01 | locus YDL005C, strain med2, stronger effect = lower value 1.02 | locus YDL035C, strain GPR1, stronger effect = lower value 0.98 | locus YDL040C, strain nat1, stronger effect = lower value 1 | locus YDL074C, strain BRE1, stronger effect = lower value 0.912 | locus YDL101C, strain DUN1, stronger effect = lower value 1 | locus YDL185W, strain tfp1, stronger effect = lower value 0.919 | locus YDL192W, strain arf1, stronger effect = lower value 0.948 | locus YDR001C, strain nth1, stronger effect = lower value 1 | locus YDR069C, strain doa4, stronger effect = lower value 1 | locus YDR101C, strain arx1, stronger effect = lower value 0.96 | locus YDR137W, strain rgp1, stronger effect = lower value 1.08 | locus YDR150W, strain NUM1, stronger effect = lower value 0.991 and 1.01 | locus YDR159W, strain sac3, stronger effect = lower value 0.99 | locus YDR162C, strain NBP2, stronger effect = lower value 1.02 | locus YDR195W, strain ref2 1.04 | locus YDR297W, strain sur2, stronger effect = lower value 1 | locus YDR318W, strain mcm21, stronger effect = lower value 0.966 | locus YDR334W, strain swr1, stronger effect = lower value 1 | locus YDR335W, strain msn5, stronger effect = lower value 1.02 | locus YDR363W, strain ESC2, stronger effect = lower value 1.01 | locus YDR388W, stronger effect = lower value 0.96 | locus YDR392W, strain spt3, stronger effect = lower value 0.892 | locus YDR502C, strain sam2, stronger effect = lower value 0.963 | locus YEL003W, strain gim4, stronger effect = lower value 1.01 | locus YEL037C, strain rad23, stronger effect = lower value 1.01 | locus YEL061C, strain CIN8 (second series), stronger effect = lower value 1.01 | locus YEL061C, strain CIN8, stronger effect = lower value 0.992 | locus YER002W, strain NOP16, stronger effect = lower value 0.985 | locus YER015W, strain faa2, stronger effect = lower value 1 | locus YER016W, strain bim1, stronger effect = lower value 1.01 | locus YER110C, stronger effect = lower value 0.955 | locus YER111C, strain swi4, stronger effect = lower value 1.02 | locus YER155C, strain BEM2 (second series), stronger effect = lower value 0.97 | locus YER155C, strain BEM2, stronger effect = lower value 0.972 | locus YER167W, strain BCK2, stronger effect = lower value 0.971 | locus YFR010W, strain ubp6, stronger effect = lower value 1.02 | locus YGL078C, strain dbp3, stronger effect = lower value 1.01 | locus YGL086W, strain mad1, stronger effect = lower value 0.958 | locus YGL167C, strain pmr1, stronger effect = lower value 1.02 | locus YGL173C, strain kem1, stronger effect = lower value 1.02 | locus YGL227W, strain vid30, stronger effect = lower value 1.01 | locus YGL240W, strain doc1, stronger effect = lower value 0.994 | locus YGL248W, strain PDE1, stronger effect = lower value 1.01 | locus YGL253W, strain hxk2, stronger effect = lower value 0.987 | locus YGR078C, strain PAC10, stronger effect = lower value 0.997 and 0.992 | locus YGR135W, strain pre9, stronger effect = lower value 0.941 | locus YGR252W, strain gcn5, stronger effect = lower value 0.935 | locus YHR013C, strain ard1, stronger effect = lower value 1.03 | locus YHR027C, strain rpn1, stronger effect = lower value 1.01 | locus YHR030C, strain SLT2, stronger effect = lower value 0.98 and 0.955 | locus YHR079C, strain IRE1 (second series), stronger effect = lower value 0.959 | locus YHR079C, strain IRE1, stronger effect = lower value 0.895 | locus YHR094C, strain hxt1, stronger effect = lower value 0.965 | locus YHR129C, strain ARP1, stronger effect = lower value 0.978 | locus YHR142W, strain chs7, stronger effect = lower value 0.985 | locus YHR200W, strain rpn10, stronger effect = lower value 0.944 | locus YIL066C, strain RNR3, stronger effect = lower value 0.975 | locus YIL073C, strain SPO22, stronger effect = lower value 0.96 | locus YIL125W, strain kgd1, stronger effect = lower value 0.963 | locus YIR030C, strain dcg1, stronger effect = lower value 0.973 | locus YJL092W, strain hpr5, stronger effect = lower value 1.01 | locus YJL095W, strain BCK1 (second series), stronger effect = lower value 1.01 | locus YJL095W, strain BCK1, stronger effect = lower value 1.01 and 0.977 | locus YJL115W, strain asf1, stronger effect = lower value 1.02 | locus YJL129C, strain trk1, stronger effect = lower value 0.983 | locus YJL134W, strain LCB3, stronger effect = lower value 0.97 | locus YJL154C, strain vps35, stronger effect = lower value 1.02 | locus YJL164C, strain tpk1, stronger effect = lower value 0.986 | locus YJL166W, strain qcr8, stronger effect = lower value 1.01 | locus YJL168C, strain set2, stronger effect = lower value 0.963 | locus YJL187C, strain SWE1 (second series), stronger effect = lower value 0.994 | locus YJR043C, strain POL32, stronger effect = lower value 0.961 | locus YJR066W, strain TOR1, stronger effect = lower value 0.904
